Screening data (PubChem BioAssay)
Most compounds without a hit are left out; they make up all but 1.5% or so of the library.
gsp antagonist: qHTS for Antagonists of gsp, the Etiologic Mutation Responsible for Fibrous Dysplasia/McCune-Albright Syndrome: qHTS; gsp-mutant cells, cAMP HTRF, 30 min; Potency, µM (series often up to 76.9 µM), most hits filed as inhibitors; AID 624288, 2012; 340,000 compounds, 0.4% hits; calls by dose curve; cell line not stated here;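 note: intracellular cAMP measured with PDE inhibitor Ro 20-1724 present during compound exposure; nearly all actives have a fitted effect of over 65% in size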
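Measurement of cellular cAMP by homogeneous time-resolved fluorescence following a 30 min compound exposure at 37C. The PDE inhibitor […] was present throughout; the assay buffer was DPBS with 0.05% BSA and 0.005% Tween 20.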
BRCA1 expr up: qHTS Assay to Identify Small Molecule Activators of BRCA1 Expression | AID 624202, 2012 | 380,000 compounds, 1.1% hits | MCF7-BRCA1-FFLuc reporter, luminescence, 48 h; response scale: scaled: vehicle 0%, 10 µM genistein 100% | Potency, µM (doses to about 46.1 µM), hits mostly activators; note: nearly all actives have a fitted effect of over 80% in size
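Reporter cells (MCF7, BRCA1 promoter-firefly luciferase) received library compounds across a concentration series for 48 h. End-point luminescence was measured and concentration-effect curves derived after normalization.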
mIDH1 inhibitor: qHTS for Inhibitors of mutant isocitrate dehydrogenase 1 (IDH1): qHTS | Potency, µM (highest dose often 76.6 µM), hits mostly inhibitors | IDH1-R132H enzyme, NADPH consumption, diaphorase/resazurin fluorescence | Isocitrate dehydrogenase [NADP] cytoplasmic (Homo sapiens), O75874 | 390,000 compounds, 0.093% hits; note: nearly all actives have a fitted effect of over 65% in size
Target sequence (O75874 whole entry R132H, stated change not applied): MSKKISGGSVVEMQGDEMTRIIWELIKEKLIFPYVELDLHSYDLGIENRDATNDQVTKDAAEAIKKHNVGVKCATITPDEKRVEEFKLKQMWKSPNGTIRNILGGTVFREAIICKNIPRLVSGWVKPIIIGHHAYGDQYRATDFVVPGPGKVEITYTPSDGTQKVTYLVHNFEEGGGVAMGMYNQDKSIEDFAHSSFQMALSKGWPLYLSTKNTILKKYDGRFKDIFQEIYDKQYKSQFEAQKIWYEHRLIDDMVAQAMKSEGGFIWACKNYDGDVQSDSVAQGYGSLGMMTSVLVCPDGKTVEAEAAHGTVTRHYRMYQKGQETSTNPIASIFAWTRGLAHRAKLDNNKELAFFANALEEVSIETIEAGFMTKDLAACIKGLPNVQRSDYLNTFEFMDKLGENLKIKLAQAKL
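IDH1-R132H (0.5 ug/mL) preincubated 30 min with compound, then NADPH (0.016 mM) and alpha-KG (2 mM) added; 80 min at RT, pH 7.5. Remaining NADPH coupled via diaphorase/resazurin to fluorescence (540/590 nm); concentration-response curves normalized to no-enzyme control.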
gsp agonist: qHTS for Agonist of gsp, the Etiologic Mutation Responsible for Fibrous Dysplasia/McCune-Albright Syndrome: qHTS; gsp mutant cells, cAMP HTRF, 30 min; Potency, µM (highest dose often 76.9 µM), actives largely listed as activators; 340,000 compounds, 0.13% hits; AID 624287, 2012; active = well fitted activation curve with a large enough effect; inconclusive = small, poorly fitted or top-dose-only effect, or another doubt; inactive = no such curve, though single readings can be large or run the other way; cell line not stated here;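 note: phosphodiesterase inhibitor Ro 20-1724 added with compounds to block cAMP breakdown; nearly all actives have a fitted effect of over 60% in size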
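Cells stably selected in G418 were plated at 2000/well, grown 16-24 hr, then given compounds in DMSO with the PDE inhibitor […] (300 uM solution added) for 30 min at 37C; cAMP was read by HTRF.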
IL2 activator: qHTS of IL-2 Activators; IL-2 activation reporter assay, cell-based qHTS; stimulated with anti-CD3/CD4/CD28 beads; in transgenic mouse T cells; activation, % (series mostly up to about 46 µM); 360,000 compounds, 0.065% hits; in the data active = activation above about 50%; inconclusive = mostly about 30% to 49%
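Unstimulated transgenic mouse T cells preincubated 60 min with compound, then stimulated with anti-CD3/anti-CD4-coated beads plus anti-CD28 for 18 h at 37 degrees C. IL-2 response read as EGFP and DsRed fluorescence by plate cytometry.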
Numbers stand for hits; – = inactive; ? = inconclusive; · = not tested or not shown; [ ] = another dose, or the depositor's remark. Unless noted, calls come from the whole dose curve; as a rule, active = well fitted curve in the direction sought with a large enough effect; inconclusive = small, poorly fitted or top-dose-only effect, or another doubt; inactive = no such curve, though single readings can be large; an effect the other way counts as inactive or inconclusive.

SMILES	gsp antagonist	BRCA1 expr up	mIDH1 inhibitor	gsp agonist	IL2 activator
CCOc1ccccc1N(C(=O)c1snc(C(N)=O)c1N)C(CC)C(=O)NC1CCCC1 (configuration not stated)	–	–	–	–	–
O=C(Nc1ccc2snnc2c1)Nc1cccc2ccccc12	50.1µM	–	–	–	–
O=S(=O)(Cc1noc(-c2ccc(Cl)cc2)n1)Cc1ccco1	–	7.9µM	–	–	–
CC(=O)c1ccc(NC(=S)Nc2ccc3cn[nH]c3c2)cc1	·	6.3µM	–	–[15.4 µM]	–
CCc1ccc(NC(=O)CSc2nc(C)cc(COC)c2C#N)cc1	·	–	–	·	·
NS(=O)(=O)c1ccc(Cc2ncc(C(F)(F)F)cc2Cl)s1	–	–	–	–[15.4 µM]	–
CCC(=O)N/C(N)=N/c1nc2ccccc2o1	–	2µM	–	–[15.4 µM]	–
O=C(N/N=C/c1cc2c(cc1Br)OCO2)c1ccccn1	–	7.94µM	–	–[15.4 µM]	–
COc1ccc(-c2oc(=O)c3cc(OC)c(OC)cc3c2C#C[C@]2(O)CC[C@H]3[C@@H]4CCc5cc(OC)ccc5[C@H]4CC[C@@]32C)cc1	–	–	–	·	–
O=C(OCC1CCC=CO1)C1CCC=CO1 (configuration not stated)	–	–	–	–[15.4 µM]	–
CC1CCCN(S(=O)(=O)c2ccc3c(c2)n(C)c(=O)c(=O)n3C)C1 (configuration not stated)	50.1µM	–	–	–	–
COc1ccc2nc(NC(=O)c3cc(C)oc3C)sc2c1	–	5µM	–	–	–
CN(C)c1nc2ccc(OCCN3CCCCC3)cc2s1	–	11.2µM	–	–	–
CC1(c2nnnn2-c2ccc3c(c2)OCCO3)CCC(=O)N1CCOc1ccccc1 (configuration not stated)	·	–	·	·	–
Nc1nc(SCc2ccccc2)c2ncn(C3CCCCC3)c2n1	–	–	–	–	–
Cc1cc(/C=C(\C#N)C(=O)Nc2ccccc2)c(C)n1-c1cccnc1	?	5.6µM	–	–[15.4 µM]	–
CCOC(=O)Cc1nnc2c(Nc3ccc(Cl)cc3)nc3nonc3n12	35µM	–	–	–	–
O=C(O)c1ccccc1Nc1ccc([N+](=O)[O-])cc1	?	12.6µM	–	–[15.4 µM]	–
C/C(=N\NC(=O)c1ccc(O)cc1)c1ccc(NC(=O)Cc2ccccc2)cc1	–	8.9µM	–	–	–
c1ccc(CCCc2nc(-c3ccccn3)no2)cc1	–	7.1µM	–	–	–
CCOC(=O)c1cnc(-n2nc(C)cc2C)nc1Nc1ccc(O)cc1	11µM	–	–	–	–
COc1ccc(NC(=O)Nc2ccc(F)c(Cl)c2)cc1	–	?	–	–	–
O=C(Oc1cccc(Nc2ncnc3ccccc23)c1)c1ccccc1Cl	?	–	–	–	–
Cc1cc(N2C(=O)C(O)=C(C(=O)c3cc4ccccc4o3)C2c2ccc(Br)cc2)no1 (configuration not stated)	–	–	–	3.55µM	–
CCOC(=O)c1ccc(NC(=O)CCCc2nc(-c3cc(OC)c(OC)c(OC)c3)no2)cc1	·	·	–	·	·
SMILES	gsp antagonist	BRCA1 expr up	mIDH1 inhibitor	gsp agonist	IL2 activator
CCc1nc2c(OCCC3CCCCC3)cccn2c1N(C)C(=O)C(C)C	·	–	·	·	–
O=C(Cc1ccc(F)cc1)NO	·	–	·	·	·
Cc1ccc(-c2[nH]ncc2CNC(C)c2ccccc2)cc1 (configuration not stated)	·	–	·	·	·
Fc1cnc(N/N=C/c2ccc(-c3ccc(Br)cc3)o2)nc1N1CCOCC1	–	–	–	–	–
CC(=O)Nc1ccc(N2CCCCC2)c(C(=O)Nc2cccc(C)c2)c1	–	–	–	–	–
CC(O)(c1cccnc1)c1nc(-c2cccc(C#N)c2)cs1 (configuration not stated)	·	–	·	·	–
O=C(NC1=NCCS1)c1cccc(OC(F)F)c1	–	2.8µM	–	–	–
O=C(COc1ccccc1)Nc1ccc(Cl)cn1	·	–	–	–[15.4 µM]	–
